Measurements reported in PubChem BioAssay (NCATS).
Records with an inconclusive call do not appear. A call without a number means that no potency is given here. Active and inactive are the calls of the source. Calls follow the shape of the dose curve; as a rule, active = well fitted inhibition curve with a large enough effect; inconclusive = small, poorly fitted or top-dose-only effect; inactive = no such curve, though single readings can be large or run the other way.

molecular target: Cytochrome P450 3A4 (Homo sapiens) (UniProt P08684); assay: qHTS Assay for Inhibitors and Substrates of Cytochrome P450 3A4 (AID 884); settings: recombinant CYP3A4, Luciferin-PPXE luminescence; series mostly up to 57.1 µM; also: nearly all actives have a fitted effect of over 50% in size
Procedure: NIH Molecular Libraries Screening Centers Network [MLSCN]
NIH Chemical Genomics Center [NCGC]
The P450 gene superfamily is involved in the metabolism and clearance of xenobiotics. This assay used human CYP3A4 to measure the dealkylation of luciferin-6' phenylpiperazinylyl (Luciferin-PPXE; […]) to luciferin. The luciferin is then measured by luminescence after the addition of a luciferase detection reagent. Luciferin-PPXE concentration in the assay was equal to its KM for CYP3A4. Inhibitors and some substrates limit the production of luciferin, and decrease measured luminescence.
NCGC Assay Protocol Summary:
Two uL of enzyme and substrate mix (final concentrations: 20nM CYP3A4, 25uM Luciferin-PPXE, 200mM KPO4) were dispensed into a white, solid bottom 1536-well microtiter plate. 23nL of compound was transferred by a pin tool. The plate was incubated at RT for 10 min. Two uL of an NADPH regeneration solution (Promega supplied reagent) was dispensed and the reaction was allowed to continue for 60 min at RT. Then the reaction was stopped by reconstituted luciferin detection buffer. After another 20 min of incubation the plate was read on the ViewLux (Perkin Elmer) at 60 sec exposure and 2x2 binning. This protocol was carried out with Promega-Glo reagents and further information can be found at http://www.promega.com/tbs/tb325/tb325.pdf. Data were normalized to the to AC100 inhibition (57 uM ketoconazole).
Keywords: P450, CYP3A4, Luciferase, MLSMR, MLSCN, NIH Roadmap, qHTS, NCGC
Potency is read from the fitted curve at half-maximal effect.

Cytochrome P450 3A4 (Homo sapiens), sequence (P08684 whole entry, looked up): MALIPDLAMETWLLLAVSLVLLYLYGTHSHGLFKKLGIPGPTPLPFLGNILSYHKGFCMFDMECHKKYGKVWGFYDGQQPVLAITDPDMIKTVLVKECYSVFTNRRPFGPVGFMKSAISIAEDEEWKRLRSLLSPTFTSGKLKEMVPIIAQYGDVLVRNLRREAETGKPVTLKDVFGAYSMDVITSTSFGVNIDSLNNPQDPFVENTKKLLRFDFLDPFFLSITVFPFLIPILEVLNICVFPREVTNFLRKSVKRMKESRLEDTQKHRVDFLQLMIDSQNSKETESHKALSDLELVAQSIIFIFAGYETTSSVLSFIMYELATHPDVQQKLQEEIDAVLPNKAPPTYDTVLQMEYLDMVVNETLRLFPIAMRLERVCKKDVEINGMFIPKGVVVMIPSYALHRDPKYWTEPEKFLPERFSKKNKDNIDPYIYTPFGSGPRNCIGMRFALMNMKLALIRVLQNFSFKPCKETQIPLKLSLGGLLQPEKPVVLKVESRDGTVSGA

| Structure (SMILES) | Potency |
| --- | --- |
| Cc1cc(O)cc(O)c1C(=O)O | 25.1 µM (active) |
| CN(C)c1ccc(-c2nccc(NCc3ccccc3)n2)cc1 | 7.94 µM (active) |
| CC1CCC2(OC1)OC1CC3C4CC[C@@H]5CC(O)CC[C@@]5(C)C4CC(=O)[C@]3(C)C1C2C (stereo not given in full) | inactive |
| COC(=O)CCCC[C@@H]1SC[C@@H]2NC(=O)N[C@@H]21 | inactive |
| C=C1C2CC[C@@]3(C)C(c4ccoc4)OC(=O)C[C@@]13OC1CC(=O)C(C)(C)C(CC(=O)OC)[C@]12C (stereo not given in full) | 5.01 µM (active) |
| CCCC(=O)O[C@]1(C(=O)CO)CCC2[C@@H]3CCC4=CC(=O)CC[C@]4(C)C3C(O)C[C@]21C (stereo not given in full) | inactive |
| CC1CCC2(C(=O)O)CCC3(C)C(=CCC4C3(C)CCC3[C@@]4(C)CC(O)C(O)[C@@]3(C)CO)C2C1C (stereo not given in full) | inactive |
| CC1(C)S[C@@H]2[C@H](NC(=O)[C@@H](N)c3ccccc3)C(=O)N2[C@H]1C(=O)O[C@H]1OC(=O)c2ccccc21 | 1.58 µM (active) |
| Cn1nnnc1SCC1=C(C(=O)O)N2C(=O)C(NC(=O)C(OC=O)c3ccccc3)C2SC1 (stereo not given) | inactive |
| NCCC(O)C(=O)NC1C[C@@H](N)[C@H](O[C@@H]2OC(CN)C(O)C(O)C2O)C(O)[C@H]1O[C@H]1OC(CO)C(O)C(N)C1O (stereo not given in full) | inactive |
| Clc1ccc([C@H](Cn2ccnc2)OCc2csc3c(Cl)cccc23)c(Cl)c1 | 0.794 µM (active) |
| COc1cc(OC)c2c(=O)c(OC)c(-c3ccc(OC)c(OC)c3)oc2c1 | 1.26 µM (active) |
| CCC(C)C(NC)C(=O)O (stereo not given) | inactive |
| COc1ccc(-c2cc(=O)c3c(O)c(OC)c(O[C@@H]4OC(COC5OC(C)C(O)C(O)[C@@H]5O)C(O)C(O)C4O)cc3o2)cc1 (stereo not given in full) | inactive |
| CC12CCC3C(CC3(C)C)C(C)(CCC1=O)O2 (stereo not given) | inactive |
| O=C(NCO)c1cccnc1 | inactive |
| COc1ccc(C2CC(=O)c3c(O)cc(OC4OC(COC5OC(C)C(O)C(O)C5O)C(O)C(O)C4O)cc3O2)cc1O (stereo not given) | inactive |
| Nc1nc2c(ncn2C2OC(CO)CC2O)c(=O)[nH]1 (stereo not given) | inactive |
| C=C(C)C1(O)OC(=O)C=C1OC (stereo not given) | inactive |
| CC(=O)Oc1ccc2c(c1OC(C)=O)OCC1(O)Cc3c(cc(OC(C)=O)c(OC(C)=O)c3OC(C)=O)C21 (stereo not given) | inactive |

| Structure (SMILES) | Potency |
| --- | --- |
| CSc1ncnc2c1ncn2C1OC(CO)C(O)C1O (stereo not given) | inactive |
| CC(=O)O[C@@]1(C(C)=O)CCC2C3C=C(Cl)C4=CC(=O)CC[C@]4(C)C3CC[C@]21C (stereo not given in full) | inactive |
| CC1(C)CC2C1CC[C@]1(C)CCC3C(C(=O)O)CC(=O)O[C@]32C1 (stereo not given in full) | inactive |
| O=c1ccn(C2OC(COP(=O)(O)OP(=O)(O)OP(=O)(O)O)C(O)C2O)c(=O)[nH]1 (stereo not given) | inactive |
| Cc1cc2ccc(=O)oc2cc1OC[C@@H](O)C(C)(C)O | inactive |
| COc1ccc(C(=O)c2ccccc2)c(O)c1O | inactive |
| CCCCCCCCCCCCC(C(=O)O)C(C)C(=O)O (stereo not given) | inactive |
| COC1CC(O[C@H]2/C(C)=C/CC3CC(C[C@]4(CCC(C)C(C5CCCCC5)O4)O3)OC(=O)[C@H]3C=C(C)/C(=N/O)C4OC/C(=C\C=C\[C@@H]2C)[C@@]43O)OC(C)C1O (stereo not given in full) | inactive |
| CCC(=O)OC1C2CC3=C4CC(=O)OC(c5ccoc5)[C@]4(C)CCC3[C@@](C)(C2=O)C(CC(=O)OC)C1(C)C (stereo not given in full) | inactive |
| CC(=O)OC1CC(OC(C)=O)[C@]2(C)C(CC(OC(C)=O)[C@]3(C)C2CC[C@@]2(C)C(c4ccoc4)OC(=O)C4O[C@]432)C1(C)C (stereo not given in full) | 1.26 µM (active) |
| COc1ccc(CCC(=O)c2c(O)cc(OC3OC(CO)C(O)C(O)C3O[C@@H]3OC(C)C(O)C(O)C3O)cc2O)cc1O (stereo not given in full) | inactive |
| O=c1cc(-c2ccccc2)oc2cc(O)c(O)cc12 | inactive |
| CNC1C(O)C(O)C(CO)O[C@H]1OC1C(O[C@@H]2C(O)C(O)[C@@H](N=C(N)N)C(O)C2N=C(N)N)OC(C)[C@]1(O)C=O (stereo not given in full) | inactive |
| COc1ccc(/C=C/c2cc(O)cc(O[C@H]3OC(CO)C(O)C(O)C3O)c2)cc1 (stereo not given in full) | inactive |
| CC(=O)OC1CC2C(C)(C)C(=O)CC[C@]2(C)C2CC[C@@]3(C)C(c4ccoc4)OC(=O)C4OC43[C@]12C (stereo not given in full) | 3.98 µM (active) |
| COc1c(-c2coc3cc4c(cc3c2=O)CC(O)C(C)(C)O4)ccc2c1C=CC(C)(C)O2 (stereo not given) | inactive |
| CCC(C)C(=O)OC1C2CC3=C4CC(=O)OC(c5ccoc5)[C@]4(C)CCC3[C@@](C)(C2=O)C(CC(=O)OC)C1(C)C (stereo not given in full) | 6.31 µM (active) |
| CC1(C)Oc2ccc3ccc(=O)oc3c2CC1O (stereo not given) | inactive |
| O=c1cc(-c2ccc(O)cc2)oc2cc(OC3OC(CO)C(O)C(O)[C@H]3O[C@@H]3OC[C@@](O)(CO)C3O)cc(O)c12 (stereo not given in full) | inactive |
| Cc1onc(-c2c(Cl)cccc2Cl)c1C(=O)N[C@H]1C(=O)N2[C@H]1SC(C)(C)[C@H]2C(=O)O | inactive |
